# Test results from PubChem BioAssay AID588726 (The Scripps Research Institute Molecular Screening Center, 2011).
# Among all 360,000 compounds or so, about 8,200 (2.3%) were called active. This is one part of a sample in which actives are shown more often than they occur. No stated cut-off is given here; in the data, active means inhibition above about 27%; inactive means the rest.
# Molecular target: Fructose-bisphosphate aldolase (Mycobacterium tuberculosis (strain ATCC 25618 / H37Rv)) (UniProt P9WQA3)
# Sequence (P9WQA3 whole entry, looked up): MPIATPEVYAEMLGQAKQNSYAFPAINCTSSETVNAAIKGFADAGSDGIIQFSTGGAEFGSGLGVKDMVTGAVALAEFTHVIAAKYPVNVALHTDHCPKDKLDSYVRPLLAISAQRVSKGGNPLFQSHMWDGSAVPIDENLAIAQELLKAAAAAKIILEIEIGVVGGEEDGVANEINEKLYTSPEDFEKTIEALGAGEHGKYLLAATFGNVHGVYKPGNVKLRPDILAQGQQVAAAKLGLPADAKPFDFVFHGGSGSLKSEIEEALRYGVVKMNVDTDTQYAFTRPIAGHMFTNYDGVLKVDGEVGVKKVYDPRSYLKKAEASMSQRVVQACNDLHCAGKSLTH
# Assay: M. tuberculosis aldolase activity blockers – biochemical, fluorescence, strain H37Rv, primary screen (AID 588726);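 further: 0% = vehicle and 100% = reference inhibitor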
# Conditions: purified M. tuberculosis FBA, fluorescence read-out, at 1 µM, active compounds read high
row,Compound,inhibition
1,CN(CCc1ccccn1)C(=O)CCC1CCCN(Cc2ccccc2OC(F)F)C1 (configuration not stated),5.01% (inactive)
2,CS(=O)(=O)N(CC(=O)N1CCOCC1)c1ccc2c3c(cccc13)CC2,9.05% (inactive)
3,COC(=O)c1ccc([C@@H](O)[C@H](C)C(=O)CC(=O)OC(C)(C)C)cc1,0.55% (inactive)
4,Cc1oc(CC(C)C)c(CN2CCCC2)c1C(=O)O,-9.07% (inactive)
5,CCCCNC(=O)N1CCCC(N(C)CCc2ccc(OC)c(OC)c2)C1 (configuration not stated),3% (inactive)
6,COc1ccc(-n2nc(C(=O)NCC(=O)Nc3cccc(C)n3)c3ccccc3c2=O)cc1,-0.39% (inactive)
7,c1ccc2c(c1)CSc1sccc1C2=C1CCNCC1,4.51% (inactive)
8,CC1(C)Cc2c(C#N)c(SCc3nc4ccccc4[nH]3)nc(N3CCOCC3)c2CO1,29.3% (active)
9,O=C(NCC1CCCO1)c1cc2c([nH]c3ccccc32)c(-c2ccc(F)cc2)n1 (configuration not stated),14% (inactive)
10,COc1ccc(C(=O)/C=C/Nc2ccccn2)cc1,4.41% (inactive)
11,CCC(C)(C)NC(=O)CN(C(=O)CCC(=O)Nc1cc(C)ccn1)c1ccc2c(c1)OCCO2,-0.12% (inactive)
12,Cc1ccc(C2Nc3ccccc3C(=O)N2CCN2CCNC2=O)cc1 (configuration not stated),95.6% (active)
13,CC(=O)Nc1ccc(Nc2ncnc3c2nnn3Cc2ccccc2Cl)cc1,2.68% (inactive)
14,O=C(NCCc1ccccc1)c1ccc2c(c1)N(Cc1ccccc1)CCS2,43.6% (active)
15,Cc1cc(C)cc(Oc2c(C(F)(F)F)oc3cc(OCC(=O)O)ccc3c2=O)c1,-1.51% (inactive)
16,O=C(NC(=S)Nc1ccccc1C(=O)O)c1ccc(-c2ccc(Br)cc2)o1,10.4% (inactive)
17,COc1cc(C(=O)OC2CCOC2=O)c([N+](=O)[O-])cc1OC (configuration not stated),1.88% (inactive)
18,COc1ccc(CCNC(=O)C2CC3Cn4c(nc5cc(C)c(C)cc54)C3N2C)cc1 (configuration not stated),1.06% (inactive)
19,c1cnc(N2CCN(c3ccc4ccccc4n3)CC2)nc1,2.95% (inactive)
20,Cc1nn(Cc2ccccc2)c(C)c1CNC(=O)c1ccc(F)c(S(=O)(=O)N2CCOCC2)c1,0.09% (inactive)
21,O=c1[nH]oc(O)c1-c1ncc(C(F)(F)F)cc1Cl,0.86% (inactive)
22,CCCC/C=C/c1cccc2nncn12,27.5% (active)

row,Compound,inhibition
1,CCOC(=O)c1c(-c2ccccc2)oc2ccc(OCC(=O)NN)cc12,58.4% (active)
2,CC(C)CCNc1nc(N2CCCC2)c2c(c1C#N)CCN(C)C2,4.23% (inactive)
3,CCN1CCN(C(=O)c2ccc(CN(c3ccc(C)c(C)c3)S(C)(=O)=O)cc2)CC1,-1.53% (inactive)
4,c1cnc(NC2C3CC4CC(C3)CC2C4)nc1 (configuration not stated),1.67% (inactive)
5,Cc1nc(N=C(N)N)nc2c(C)cccc12,8% (inactive)
6,C=CCc1c(C)nc2cc(-c3ccccc3)[nH]n2c1=O,33.2% (active)
7,COc1cccc(NC(=O)CN(C)C(=O)CSC(=S)N2CCCC2)c1,3.18% (inactive)
8,CCN(C(=O)COC(=O)C1CCN(S(=O)(=O)c2ccc(C)c(C)c2)CC1)C1CCS(=O)(=O)C1 (configuration not stated),4.31% (inactive)
9,Cc1ccc(-c2nnc(-n3nnc4ccccc43)c3ccccc23)cc1,-0.52% (inactive)
10,CCOc1cc(/C=N/NC(=O)c2ccc(CSc3nncn3C)cc2)ccc1OCC(=O)N1CCOCC1,-1.98% (inactive)
11,O=C(Cn1cnc([N+](=O)[O-])n1)NCCc1ccccc1,0.01% (inactive)
12,COCCCNC(=S)NCCNc1nc2cc(C)c(C)cc2cc1C#N,27.3% (active)
13,CCOC(=O)C1CCN(C(=O)COc2cccc3ccccc23)CC1,-4.37% (inactive)
14,CCC(=O)Nc1ccccc1C(=O)N1CCN(Cc2ccccc2)CC1,1.09% (inactive)
15,COc1ccc(S(=O)(=O)N2CCN(c3cnccn3)CC2)cc1,2.14% (inactive)
16,O=C(NCCc1ccccc1)C(=O)NCC1OCCN1S(=O)(=O)c1cccs1 (configuration not stated),0.89% (inactive)
17,COc1ccc(C2C(C#N)=C(N)N(c3ncn[nH]3)C3=C2C(=O)CCC3)cc1 (configuration not stated),3.59% (inactive)
18,CCOc1ccc(C2=CC(c3ccccc3)n3ncnc3N2)cc1 (configuration not stated),48.9% (active)
19,Cc1cn(C2OC[C@@H](O)[C@@H]2CO)c(=O)[nH]c1=O (some centres not stated),0.66% (inactive)
20,N#Cc1c(C(F)(F)F)cc(-c2cccs2)nc1N1CCCCC1,11% (inactive)
21,COc1ccccc1CN(C)C(=O)c1cc2ccccc2o1,2.4% (inactive)
22,O=C(NC1CCCCC1)c1ccc2c(=O)n(CC3CCCO3)c(=O)[nH]c2c1 (configuration not stated),-9.09% (inactive)

row,Compound,inhibition
1,CC1CCCN(c2ccc(C(=O)NCCc3ccccc3)cn2)C1 (configuration not stated),2.27% (inactive)
2,O=C(NNc1c2ccccc2nc2ccccc12)c1cc2ccccc2cc1O,-10.4% (inactive)
3,COc1ccc(-c2cc(=O)oc3cc(OCC(=O)N(C)C4CCS(=O)(=O)C4)ccc23)cc1 (configuration not stated),3.8% (inactive)
4,O=C1NC(=O)C(c2ccc(Cl)cc2)N1 (configuration not stated),3.68% (inactive)
5,COc1ccc(-n2c(SCC(=O)Nc3ccc4c(c3)OCO4)nnc2C(C)N2CCCCC2)cc1 (configuration not stated),0.95% (inactive)
6,N/C(=N\S(=O)(=O)c1ccc(Cl)cc1)N1CCOCC1,-1.72% (inactive)
7,CC(C)NC(=S)Nc1cccc2cnccc12,-1.91% (inactive)
8,Cc1ccc(N2C(=O)CC(N3CCSCC3)C2=O)c(C)c1 (configuration not stated),3.11% (inactive)
9,O=C(Nc1cccc(F)c1)[C@@H]1CCCN1,4.68% (inactive)
10,O=C(NCCO)c1cccc(-c2cccc3nccn23)c1,10.8% (inactive)
11,O=C(CSc1nc2c(cnn2-c2ccc(F)cc2)c(=O)[nH]1)N1CCCCCC1,2.6% (inactive)
12,CC(=O)Nc1ccc2nc(NC(=O)CS(=O)(=O)c3ccc(F)cc3)sc2c1,1.63% (inactive)
13,CCN(CC)CCCNC(=O)COc1ccc2oc3c(c2c1)CCCC3,0.55% (inactive)
14,C[C@@H]1CN([C@@H](C)CO)C(=O)c2cc(Br)cnc2O[C@@H]1CN(C)C(=O)C1CCCCC1,-2.01% (inactive)
15,COc1ccc(NC(=O)c2sccc2SCC#N)cc1,0.88% (inactive)
16,CCC1CCCCN1C(=O)CSc1nc2c(c(=O)n(C)c(=O)n2C)n1C (configuration not stated),0.65% (inactive)
17,C=CCn1c(N)c(C(=O)OCC(C)C)c2nc3ccccc3nc21,88.6% (active)
18,COCCNC(=O)c1ccc2nc(Cc3ccc(OC)c(OC)c3)oc2c1,2.67% (inactive)
19,Cc1coc2cc3oc(=O)c(CCC(=O)O)c(C)c3cc12,16.5% (inactive)
20,COc1cccc(NC(=O)CN(C)C(=O)/C=C/c2cc(OC)ccc2OC)c1,57.2% (active)
21,COc1ccc(Cc2cc(-c3ccc(F)cc3)n[nH]c2=O)cc1,-0.22% (inactive)
22,COc1ccc(-c2ccc(CCC(=O)O)n2NC(=O)c2ccc(C(C)(C)C)cc2)cc1,3.01% (inactive)

row,Compound,inhibition
1,NC(=O)C1CCN(C(=O)COc2ccc3c4c(c(=O)oc3c2)CCC4)CC1,30.9% (active)
2,COC(=O)CN1C(=O)[C@H]2[C@@H](/C=C/c3ccccc3)N3C(=O)CN(CC4CC4)C(=O)[C@@]3(Cc3ccccc3)[C@H]2C1=O,5.08% (inactive)
3,CCc1nc2c(OCCOc3ccccc3)cccn2c1N(C)C(=O)c1ccc(OC)cc1,1.06% (inactive)
4,Cc1ccc(S(=O)(=O)c2cc3c(=O)n4cccc(C)c4nc3n(CCc3ccccc3)c2=N)cc1C,-2.09% (inactive)
5,CCc1nn(CC(=O)N2CCN(CC)CC2)c(=O)c2cccn12,2.42% (inactive)
6,O=C(COc1cc(Cl)c(Cl)cc1Cl)NC(=O)NC1CCCC1,5.04% (inactive)
7,N#CCc1ccc(NC(=O)c2ccccc2C(=O)Nc2ccc(CC#N)cc2)cc1,1.02% (inactive)
8,CCNC(=O)c1cccc(NC(=O)C2CC(=O)N(CCc3ccccc3)C2)c1 (configuration not stated),3.18% (inactive)
9,CCOC(=O)c1cccc(NC(=O)CN2C(=O)C3CC=CCC3C2=O)c1 (configuration not stated),-2.2% (inactive)
10,C=CCO/N=C/C1=C(O)C(C(=O)OC)C(C)(C)CC1=O (configuration not stated),0.55% (inactive)
11,N#CC1=C(N)Oc2[nH]c(=S)[nH]c(=O)c2C12C(=O)Nc1ccccc12 (configuration not stated),126% (active)
12,CSc1nnc(-c2ccc(C(F)(F)F)cn2)o1,7.82% (inactive)
13,CSc1ncccc1C(=O)OCc1ccc(Br)cc1,2.13% (inactive)
14,CCC(C)(C)NC(=O)C(c1ccccn1)N(C(=O)c1csnn1)c1ccccc1 (configuration not stated),-0.46% (inactive)
15,O=C(CN1CCC(O)(c2cccc(C(F)(F)F)c2)CC1)NCCc1ccccc1,-2.53% (inactive)
16,O=c1cc(CN2CCN(S(=O)(=O)/C=C/c3ccccc3)CC2)c2ccc(O)cc2o1,137% (active)
17,C=CCn1c(-c2ccc(Cl)cc2)ccc(C#N)c1=O,1.41% (inactive)
18,Cc1cc(C(=O)OCC(=O)Nc2ccc(F)c(F)c2)c(C)o1,0.1% (inactive)
19,C[C@@H]1C(c2ccc(F)cc2)=NN(c2ccc(Br)cc2)[C@H]1C(=O)N1CCOC1=O,20.3% (inactive)
20,Cc1nc(C(=O)NCc2ccccc2)sc1C1(C)CC(c2cccnc2)=NO1 (configuration not stated),-0.93% (inactive)
21,c1ccc2cc(CCCc3cc4ccccc4cn3)ncc2c1,5.36% (inactive)
